Assay [1] deals with Luciferin 4-monooxygenase (Photinus pyralis) (UniProt P08659). The experiment in a line: Biochemical firefly luciferase enzyme assay for NPC (AID 624030). Also: nearly all actives have a fitted effect of over 70% in size. Also: potency is read from the fitted curve at half-maximal effect. A digest of the protocol: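 Purified P. pyralis luciferase at 10 nM in 50 mM Tris Acetate (final), luminescence read within 5 minutes of enzyme addition to compounds. Activity normalised to PTC124 versus DMSO; concentration-response curves classed by r2, magnitude and activity.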
Chain of Luciferin 4-monooxygenase (Photinus pyralis) (P08659 whole entry, looked up): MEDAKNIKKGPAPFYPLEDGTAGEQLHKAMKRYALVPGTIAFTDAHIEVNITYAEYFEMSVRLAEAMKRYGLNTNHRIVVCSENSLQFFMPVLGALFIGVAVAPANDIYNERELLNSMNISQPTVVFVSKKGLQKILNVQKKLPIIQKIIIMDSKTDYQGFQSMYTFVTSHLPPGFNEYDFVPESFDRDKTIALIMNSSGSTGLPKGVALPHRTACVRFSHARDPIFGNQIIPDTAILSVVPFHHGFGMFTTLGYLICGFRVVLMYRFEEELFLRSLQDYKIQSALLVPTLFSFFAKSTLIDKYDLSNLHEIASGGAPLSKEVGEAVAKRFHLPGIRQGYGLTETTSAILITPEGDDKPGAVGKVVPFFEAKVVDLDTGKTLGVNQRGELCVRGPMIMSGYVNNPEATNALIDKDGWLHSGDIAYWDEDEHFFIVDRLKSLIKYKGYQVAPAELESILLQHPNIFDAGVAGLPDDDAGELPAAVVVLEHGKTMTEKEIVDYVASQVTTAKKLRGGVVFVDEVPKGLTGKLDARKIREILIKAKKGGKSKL

Assay [2] can be described thus: S16 Schwann cell viability assay (CellTiter-Glo assay) (AID 624031). Also: nearly all actives have a fitted effect of over 70% in size. Also: potency is read from the fitted curve at half-maximal effect. An outline of the steps: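 Luminescent ATP read-out (CellTiter-Glo) after 24 h compound exposure of native S16 rat Schwann cells at 37 °C. Signals were normalized between cell-free wells and DMSO-treated cells, set as 0% activity.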
A short description of assay [3]: S16 Schwann cell PMP22 intronic element beta-lactamase assay (AID 624044; calls by dose curve; also: nearly all actives have a fitted effect of over 15% in size; also: potency is read from the fitted curve at half-maximal effect). An outline of the steps: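 Beta-lactamase reporter under a PMP22 intronic regulatory element in stable S16 rat Schwann cells; 24 h compound exposure. 460 nm blue signal normalized between DMSO (0%) and potassium clavulanate, with 535 nm FRET tracking viability; curves classed by r2 and response.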

The next assay deals with CP215. The assay is described as follows: qHTS profiling for inhibitors of Plasmodium falciparum proliferation (AID 504749). Also: nearly all actives have a fitted effect of over 60% in size. Also: potency is read from the fitted curve at half-maximal effect. To be noted: P. falciparum in erythrocytes, SYBR Green DNA, 72 h; series mostly up to 28.7 µM. An outline of the steps: (§1)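 SYBR Green fluorescence (ex 485 nm, em 535 nm) reports parasite DNA after 72 h compound exposure of infected red cells at 0.3% parasitemia, 2.5% hematocrit; signal normalized to 0.29 uM artemisinin and vehicle wells.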

The subject of the next assay is CP256. Described as above. As to conditions: P. falciparum in erythrocytes, SYBR Green DNA, 72 h; series mostly up to 28.7 µM. A digest of the protocol:
as §1

For a further assay, the system named is CP260. The assay is described as above. To be noted: P. falciparum in erythrocytes, SYBR Green DNA, 72 h; series mostly up to 28.7 µM. A digest of the protocol: as §1
The next assay deals with DIV14. The description is as above. To be noted: P. falciparum in erythrocytes, SYBR Green DNA, 72 h; series mostly up to 28.7 µM. A digest of the protocol: as §1
In another assay the test system is GB4. The assay is described as above. As to conditions: P. falciparum in erythrocytes, SYBR Green DNA, 72 h; series mostly up to 28.7 µM. An outline of the steps:
as §1

In a further assay the test system is ICS. The assay is described as above. As to conditions: P. falciparum in erythrocytes, SYBR Green DNA, 72 h; series mostly up to 28.7 µM. A digest of the protocol:
as §1

For the next assay, the system named is DIV17. The assay is described as above. To be noted: P. falciparum in erythrocytes, SYBR Green DNA, 72 h; series mostly up to 28.7 µM. An outline of the steps: as §1
In a further assay the test system is W2. Described as above. As to conditions: P. falciparum in erythrocytes, SYBR Green DNA, 72 h; series mostly up to 28.7 µM. An outline of the steps: as §1
For assay [4], the target named is DNA dC->dU-editing enzyme APOBEC-3G (Homo sapiens) (UniProt Q9HC16). The assay is described as follows: qHTS for inhibitors of Vif-A3G interactions: Validation (AID 588379). A digest of the protocol:
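Yellow fluorescence (Ex 488, Em 500-530) of Vif-coexpressing HeLa A3G-eYFP cells, scanned by Acumen cytometer, reports blocked A3G degradation. Cells plated at 700/well overnight at 37 deg C before compound addition, then a further overnight compound incubation at 37 deg C.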

Inconclusive results are not listed. Activity calls are given as the source filed them. Unless noted, calls follow the shape of the dose curve; as a rule, active = well fitted curve in the direction sought with a large enough effect; inconclusive = small, poorly fitted or top-dose-only effect, or another doubt; inactive = no such curve, though single readings can be large; an effect the other way counts as inactive or inconclusive. Bridge positions count the residues as written; N and C are the ends. Square brackets hold non-standard residues; d marks the D form. Peptide text beside a SMILES is read from it. * marks the point of attachment. ξ: configuration not given here. ξDab(CH2SO3H) = NC(CCNCS(=O)(=O)O)C(=O)O; Heptanoyl(6-Me) = CC(C)CCCCC(=O)*; Dab = NCC[CH](N)C(=O)O

This passage reports Potency results from PubChem BioAssay (NCATS).

Chain of DNA dC->dU-editing enzyme APOBEC-3G (Homo sapiens) (Q9HC16 whole entry, looked up): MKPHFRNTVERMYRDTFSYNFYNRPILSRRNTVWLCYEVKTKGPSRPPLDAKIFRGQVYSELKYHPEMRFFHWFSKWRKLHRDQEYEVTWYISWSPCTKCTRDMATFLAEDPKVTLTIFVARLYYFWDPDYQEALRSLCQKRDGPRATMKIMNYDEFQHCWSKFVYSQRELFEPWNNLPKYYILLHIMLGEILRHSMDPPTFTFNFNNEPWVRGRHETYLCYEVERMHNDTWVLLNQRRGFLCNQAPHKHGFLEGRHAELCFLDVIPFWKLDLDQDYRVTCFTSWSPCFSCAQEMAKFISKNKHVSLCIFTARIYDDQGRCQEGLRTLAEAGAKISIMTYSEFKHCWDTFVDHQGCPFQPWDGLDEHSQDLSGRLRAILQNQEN

As for `CCC1NC(=O)C(NC(=O)c2ncccc2O)C(C)OC(=O)C(c2ccccc2)NC(=O)C2CC(=O)CCN2C(=O)C(Cc2ccccc2)N(C)C(=O)C2CCCN2C1=O` (stereo not given), the Potency entry (in assay [1]; in assay [2]; in assay [3]; with CP215; with CP256; in the assay with CP260) was “inactive” throughout.

`O=C1/C(=C\c2cccs2)CCC/C1=C/c1cccs1`: the Potency in assay [1] was 5.73 µM (active). Besides, the Potency result (in [2]; in assay [3]; in the assay with CP215; in the assay with CP256; with CP260; in the assay with DIV14) was “inactive” in each case. Moreover, the Potency result in the assay with GB4 and in the assay with ICS was “inactive” throughout.

In the case of `O=C(OCC1OC(OC(=O)c2cc(O)c(O)c(OC(=O)c3cc(O)c(O)c(O)c3)c2)[C@@H](OC(=O)c2cc(O)c(O)c(OC(=O)c3cc(O)c(O)c(O)c3)c2)C(OC(=O)c2cc(O)c(O)c(OC(=O)c3cc(O)c(O)c(O)c3)c2)C1OC(=O)c1cc(O)c(O)c(OC(=O)c2cc(O)c(O)c(O)c2)c1)c1cc(O)c(O)c(OC(=O)c2cc(O)c(O)c(O)c2)c1` (stereo not given in full), the Potency was 20.3 µM (active) in assay [2]; 22.4 µM (active) in assay [3]; 3.79 µM (active) in the assay on CP215; 3.55 µM (active) in the assay with CP256; 3.55 µM (active) in the assay with CP260; 3.79 µM (active) with DIV14. The Potency in the assay with DIV17 is 2.69 µM (active); in the assay with GB4, 3.38 µM (active); in the assay on ICS, 2.51 µM (active); with W2, 1.51 µM (active).

Turning to `CC(C)C[C@H](NC(=O)[C@@H](Cc1c[nH]c2ccccc12)NC(=O)[C@@H](Cc1ccc(O)cc1)NC(=O)[C@@H](CO)NC(=O)[C@@H](Cc1c[nH]c2ccccc12)NC(=O)C(Cc1cnc[nH]1)NC(=O)C1CCC(=O)N1)C(=O)N[C@@H](CCCN=C(N)N)C(=O)N1CCC[C@@H]1C(=O)NCC(N)=O` (stereo not given in full), the Potency entry (in [1]; in assay [2]; in [3]; in the assay with CP215; in the assay with CP256; with CP260) was “inactive” throughout. For the same compound, the Potency result in the assay with DIV14, with DIV17, in the assay with GB4, in the assay on ICS and with W2 was “inactive” throughout.

Turning to `CCC(C)C1NC(=O)C(CCNCS(=O)(=O)O)NC(=O)C(NC(=O)C(CCNCS(=O)(=O)O)NC(=O)C(NC(=O)C(CCNCS(=O)(=O)O)NC(=O)CCCCC(C)C)C(C)O)CCNC(=O)C(C(C)O)NC(=O)C(CCNCS(=O)(=O)O)NC(=O)C(CCNCS(=O)(=O)O)NC(=O)C(C(C)CC)NC1=O` (stereo not given) ({Heptanoyl(6-Me)}-[ξDab(CH2SO3H)]T[ξDab(CH2SO3H)][Dab][ξDab(CH2SO3H)]II[ξDab(CH2SO3H)][ξDab(CH2SO3H)]T; lactam 4-C; configuration not given here), the Potency result (in [1]; in assay [2]; in assay [3]; in the assay with DIV14; in the assay with DIV17; in the assay on GB4) was “inactive” in each case. In addition, the Potency entry in the assay with ICS and with W2 was “inactive” throughout.

On to `CC1(C)C(/C=C/C=C/C=C/C=C2\N(CCCCS(=O)(=O)O)c3ccc4ccccc4c3C2(C)C)=[N+](CCCCS(=O)(=O)[O-])c2ccc3ccccc3c21`, for which the Potency result (in assay [2]; in assay [3]; with CP215; in the assay on CP256; in the assay with DIV14; in the assay with DIV17) was “inactive” throughout. The Potency entry with GB4 and in the assay on ICS was “inactive” throughout.

For the compound `Cc1ccc2oc(-c3ccccc3)cc(=O)c2c1`, in [4], the Potency result was “inactive”.

On to `C[C@H](C(=O)O)c1cccc(C(=O)c2ccccc2)c1`, for which the Potency entry in [4] was “inactive”.

`CNCC(=O)NC(CCCN=C(N)N)C(=O)NC(C(=O)NC(Cc1ccc(O)cc1)C(=O)NC(C(=O)NC(Cc1cnc[nH]1)C(=O)N1CCCC1C(=O)NC(C)C(=O)O)C(C)C)C(C)C` (stereo not given): the Potency entry (in assay [1]; in assay [2]; in the assay with CP215; with CP256; in the assay on CP260; with DIV14) was “inactive” throughout. The Potency entry in the assay with DIV17, with GB4, in the assay on ICS and in the assay on W2 was “inactive” throughout.

Turning to `CCC(C)C1NC(=O)C(Cc2ccc(O)cc2)NC(=O)C(N)CSSCC(C(=O)N2CCCC2C(=O)NC(CC(C)C)C(=O)NCC(N)=O)NC(=O)C(CC(N)=O)NC(=O)C(CCC(N)=O)NC1=O` (stereo not given), the Potency result (in assay [1]; in the assay on CP215; in the assay on CP256; in the assay with CP260; in the assay on DIV14; with DIV17) was “inactive” each time. Besides, the Potency entry in the assay on GB4, in the assay with ICS and in the assay with W2 was “inactive” each time.

`COc1cc(OC)c2c(c1)OC(c1ccccc1)CC2=O` (stereo not given): in assay [4], the Potency entry is “inactive”.

Take `CC(N)C(=O)NCC(=O)NC1CSSCC(C(=O)O)NC(=O)C(CO)NC(=O)C(C(C)O)NC(=O)C(Cc2ccccc2)NC(=O)C(C(C)O)NC(=O)C(CCCCN)NC(=O)C(Cc2c[nH]c3ccccc23)NC(=O)C(Cc2ccccc2)NC(=O)C(Cc2ccccc2)NC(=O)C(CC(N)=O)NC(=O)C(CCCCN)NC1=O` (stereo not given): the Potency entry (in assay [1]; in assay [2]; with CP215; with CP256; with CP260; in the assay on DIV14) was “inactive” in each case. The Potency result in the assay with DIV17, with GB4, in the assay on ICS and in the assay with W2 was “inactive” in each case.

Take `C[C@H]1[C@H]2CC[C@H]3C4CC=C5C[C@@H](N(C)C)CC[C@]5(C)C4CC[C@]23CN1C` (stereo not given in full): the Potency entry in [4] is “inactive”.
